# Shown are actives, neighbours in structure and some others; about 3.8% of the full set was active somewhere.
# tim10-1 inh: inhibits growth of tim10-1 mutant yeast | S. cerevisiae tim10-1 ts strain growth, BacTiter-Glo, 24 h | inhibition, % at 20 µM | hit rate 2.2% among 330,000 | AID 463190;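 active means inhibition of at least 40%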;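 further: mutant grown at 25 °C; 0% = DMSO wells with yeast and 100% = wells holding no yeast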
# NALP3 yeast inh: inhibitors of NALP3 inflammasome in yeast | Yeast reconstituted NLRP3/ASC/caspase-1, beta-gal luminescence, 24 h | inhibition, % at 10 µM | hit rate 0.39% among 330,000;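 active means inhibition of 50% or more; inactive means inhibition below 50%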;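 further: plate controls were induced DMSO wells for no effect and uninduced yeast grown without galactose for full effect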
# TIM10 inh: inhibits growth of TIM10 yeast strain; inhibition, % at 10 µM; S. cerevisiae TIM10 strain growth, BacTiter-Glo luminescence, 24 h; AID 463195; hit rate 1.4% among 330,000;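 active means inhibition of 40% or more at the single tested concentration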;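 further: wild-type TIM10 isogenic control strain grown at permissive 25 °C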
# tim23-1 inh: inhibits growth of tim23-1 mutant yeast | inhibition, % at 20 µM | hit rate 1.3% among 330,000 | S. cerevisiae tim23-1 growth, BacTiter-Glo luminescence, 24 h;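 active means growth inhibition of the mutant yeast at or above 50%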;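 further: temperature-sensitive mutant grown at 25 °C; plate controls were DMSO-treated mutant yeast for no effect and medium wells lacking yeast for full effect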
# Yeast superoxide: lowers age-related superoxide in aged yeast cells; S. cerevisiae aged cells, superoxide DHE fluorescence; active compounds read low; superoxide response (% of plate mean), % at 10 µM; hit rate 0.18% among 330,000; AID 2690;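 active means superoxide response under a set limit, about three screen SD below normal, cut at about 65% in these data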;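 further: yeast aged for seven days with compound at 30 °C before DHE staining; 100% = average MFI of all compound-treated wells on the plate with controls excluded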
# tim10-1 conf: confirmation of tim10-1 mutant yeast growth inhibitors; shares compounds with tim10-1 inh; S. cerevisiae tim10-1 ts strain growth, BacTiter-Glo, 24 h; inhibition, % at 20 µM; hit rate 56% among 7,400; AID 463213;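 active means inhibition of yeast growth at or above a set limit in either of two repeat tests at 20 µM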;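 further: tim10-1 mutant grown at permissive 25 °C to find synthetic lethal compounds; 0% = DMSO yeast wells and 100% = medium wells without yeast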
# TIM10 conf: TIM10 yeast growth inhibition, confirmed; AID 463215; shares compounds with TIM10 inh; inhibition, % at 10 µM; S. cerevisiae tim10 strain growth, BacTiter-Glo luminescence, 24 h; hit rate 63% among 4,600;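 active means inhibition of yeast growth at or above a set limit in either of two replicates at 10 µM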;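 further: this counterscreen used the strain with wild-type TIM10; 0% = yeast with DMSO and 100% = medium wells lacking yeast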
# The depositor's hits bear a star; i = inactive; / = no result given.
SMILES,tim10-1 inh,NALP3 yeast inh,TIM10 inh,tim23-1 inh,Yeast superoxide,tim10-1 conf,TIM10 conf
O=c1[nH]c2ccccc2cc1CN(Cc1cccnc1)S(=O)(=O)c1ccc([N+](=O)[O-])cc1,5.2,19.1,12.8,10.0,93.5,/,/
O=C(NC1(C(F)(F)F)NC(=O)N(Cc2cccnc2)C1=O)c1ccccc1 (configuration not stated),8.8,-2.9,2.8,11.4,107.3,/,/
COc1ccc(Br)cc1CNC(=O)Nc1cccs1,29.3,7.7,50.8*,13.2,98.5,/,38.6*
COc1ccccc1N1CCN(C(=O)c2cc(-c3ccc(Cl)cc3)on2)CC1,46.8*,-2.3,48.3*,33.1,72.7,31.7*,30.4*
CC(C)(C)c1ccc(-c2n[nH]c(=S)n2C2CCCC2)cc1,41.3*,17.6,44.5*,47.5,102.1,29.8*,45.1*
c1ccc(-c2cc(-c3ccccc3)ncn2)cc1,6.5,14.1,14.2,16.5,92.2,/,/
COc1ccccc1N1C(=O)CC(Sc2nccc(C)n2)C1=O (configuration not stated),-0.8,10.8,1.8,8.2,85.3,/,/
CC1(C)CC(=O)N(c2ccc(C#N)cc2)C(=O)C1,2.2,20.1,1.3,3.6,94.3,/,/
C=CCSc1nc2ccccc2n1C(=O)/C=C/c1cc(OC)c(OC)c(OC)c1,45.5*,42.4,42.8*,43.7,109.5,49.5*,40.9*
O=C(NC1CCCCCC1)c1ccc(=O)n(Cc2ccccc2)n1,-23.6,8.6,-13.2,-9.6,80.8,/,/
C=CCn1c(=O)c2ccccc2n2c(SCc3c(C(=O)OCC)oc4ccccc34)nnc12,40.8*,4.2,41.9*,35.1,i,38.2*,17.2
O=C1c2ccsc2SCCN1Cc1cccc(Cl)c1,14.5,39.3,-31.3,20.6,116.2,/,/
CC(C)Cc1nc2oc3c(N4CCN(CCO)CC4)ncnc3c2c2c1CCCC2,51.9*,4.1,43.6*,33.3,99.5,37.0*,20.5
CCc1cc(C(=O)N2CCCC(CNC(=O)c3ccc(-c4ccccc4)cc3)C2)no1 (configuration not stated),38.8,4.5,1.2,35.0,95.9,/,/
Cc1ccc2ccccc2c1COC(=O)c1nonc1N,42.9*,-9.4,50.5*,25.9,117.4,43.4*,49.9*
CC(=O)Nc1ccc(C2=NN(c3ccccc3)C(c3ccccc3)C2)cc1 (configuration not stated),30.4,24.9,20.0,29.6,99.1,/,/
O=C(Nc1ccc2ccccc2c1)C(c1ccccc1)C1CCCC1 (configuration not stated),19.6,16.9,44.0*,7.2,97.3,/,23.6
Cc1noc(C)c1S(=O)(=O)Nc1ccccc1Oc1ccccc1,35.8,-10.7,37.3,38.9,106.3,/,/
CCCCOc1ccc(C2NC(=O)NC(C)=C2C(C)=O)cc1OCC (configuration not stated),17.0,1.2,-9.3,14.2,110.2,/,/
CN(C)CCSc1nc2cc(S(=O)(=O)N3CCCCC3)ccc2o1,5.9,5.6,-0.2,1.9,105.6,/,/
COc1ccc2oc(=O)c(-c3csc(Nc4ccc(O)cc4)n3)cc2c1,36.9,30.3,40.6*,19.3,100.4,/,-28.6
COC(=O)c1ccc(NC(=O)COC(=O)C2=NN(c3ccccc3)C(=O)CC2)cc1,-12.8,13.0,-4.9,-2.2,95.4,/,/
Cc1ccc(/C(N)=N/OC(=O)COc2ccccc2Cl)cc1,61.4*,26.0,40.0,49.9,98.7,41.8*,43.4*
COc1cccc(-c2cc(C(=O)N3CCN(Cc4ccccc4)CC3)no2)c1,43.6*,15.2,42.4*,29.8,102.5,30.4*,45.7*
COc1ccc(CN(C)C(=O)c2ccc(Cl)c(S(=O)(=O)NCc3cccnc3)c2)cc1F,-8.8,15.4,4.6,1.5,113.6,/,/
SMILES,tim10-1 inh,NALP3 yeast inh,TIM10 inh,tim23-1 inh,Yeast superoxide,tim10-1 conf,TIM10 conf
CC(C)COc1cccc(C(=O)NC(=S)NCc2cccnc2)c1,47.4*,7.2,43.4*,38.5,102.6,20.9,-19.0
COc1cc2c(cc1OC)C(c1cc(Br)ccc1F)N(C(=O)CCl)CC2 (configuration not stated),41.5*,-9.7,45.2*,45.9,106.8,40.4*,43.1*
COc1ccc2c(c1OC)C(=O)N1N=C(c3ccc(Br)cc3)CC21 (configuration not stated),48.2*,25.1,40.0*,39.7,109.1,40.3*,-3.2
N#C/C(=C/c1ccc(N2CCCCC2)cc1)c1cccc(F)c1,17.5,8.4,23.1,23.3,104.3,/,/
CC(C)N(C(=O)CSc1nc2ccccc2n1Cc1ccccc1)C(C)C,21.4,5.2,22.5,19.4,84.3,/,/
O=c1nc(Nc2ccc(Br)cc2)sc2ccc([N+](=O)[O-])cc12,6.2,3.4,-10.0,-13.3,100.8,/,/
Cc1cccc(Oc2cc(NC(=O)c3ccccc3)cc([N+](=O)[O-])c2)c1,44.2*,19.6,53.4*,31.3,101.7,35.5*,2.0
NC(=O)c1c(NC(=O)c2ccccc2C(=O)O)sc2c1CCCC2,-2.5,14.5,-2.4,8.5,106.7,/,/
Brc1ccc(Nc2nc(-c3cccnc3)cs2)cc1,32.6,-58.6,29.0,20.3,92.8,/,/
CCOc1ccc(N/C(=C(/C(Cl)=C(Cl)Cl)[N+](=O)[O-])n2cncn2)cc1,17.2,10.4,5.3,9.6,115.8,/,/
Cc1cccc(C)c1N=Cc1c(O)n(-c2nccs2)c(=O)c2ccccc12,46.4*,16.8,54.8*,48.3,88.8,41.0*,-2.8
O=C(CCNc1ccc(Cc2ccncc2)cc1)c1ccc([N+](=O)[O-])cc1,49.3*,12.5,62.0*,40.2,88.1,37.2*,41.2*
N/C(Cc1cccc2ccccc12)=N\OC(=O)c1ccc2c(c1)OCO2,47.9*,-8.4,60.4*,19.7,108.3,39.3*,32.1*
Cc1cccc(C)c1NS(=O)(=O)c1ccc(F)cc1,23.8,12.7,23.7,32.2,103.2,/,/
Cc1ccc(Nc2nc(N)nc(CSc3nc4ccccc4s3)n2)cc1,46.8*,30.5,47.4*,40.2,122.7,27.8,26.8
COc1ccccc1N1CCN(C(=O)c2ccc(N3CCCC3=O)cc2)CC1,4.8,12.3,14.5,12.9,105.3,/,/
CCCn1cnc2cc(NCc3ccc(Br)cc3)ccc21,42.7*,44.2,51.6*,45.3,99.8,16.6,50.2*
COc1ccccc1N1CCN(C(=O)c2ccc3[nH]c4c(c3c2)CC(C)CC4)CC1 (configuration not stated),53.1*,16.0,48.9*,23.8,102.9,37.7*,36.5*
Cc1nc(C)c(-c2csc(Nc3ccc(F)cc3)n2)s1,48.4*,-9.2,51.4*,44.6,84.0,43.0*,44.1*
N#C/C(=C/c1ccc(N2CCCCC2)o1)c1cccc(F)c1,55.3*,5.4,46.4*,37.9,122.3,50.6*,28.1
CCn1c(/C=C/c2cc[n+](C)cc2)nc2ccccc21,23.0,9.9,14.7,8.2,109.2,/,/

# Assay outcomes (PubChem BioAssay)
